Results on 40 compounds are retold here after PubChem BioAssay (NCATS).

Structures are written as SMILES. Where “and” joins values, the source holds several entries; their conditions need not be identical. Equal values may be shown once. Records with an inconclusive call do not appear. Where a structure was tested more than once in an assay, its records may differ in their call. Calls of active or inactive are those of the source. Calls follow the shape of the dose curve; as a rule, active = well fitted cell-killing curve with a large enough effect; inconclusive = small, poorly fitted or top-dose-only effect; inactive = flat fitted curve, though single readings scatter.
% is scaled to controls: 0 for no effect and ±100 for the full control effect; potency is read from the fitted curve at half-maximal effect.

A short description of the assay: Cellular viability qHTS for adrenocortical cancer (ACC) cell line SW-13 (AID 1963989). Also: nearly all actives have a fitted effect of over 65% in size.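 As to activity (max response): cells grown in serum-free medium with ITS supplement.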 Conditions: SW-13 ACC cells viability, CellTiter-Glo, 48 h; activity (max response): active compounds read low. In outline:
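Compound titrations (up to 46 uM final, in DMSO) were applied to SW-13 cells for 48 h at 37C/5% CO2. Reading used CellTiter-Glo after 20 min at room temperature; fitted curves yielded IC50 and efficacy.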
For `COc1cc(C(=O)NC(N)=Nc2ccc(C)c(NC(=O)c3ccc(-c4ccccc4)cc3)c2)cc(OC)c1OC`, the Potency was 11.2 µM (active).

`COc1cc(N2CCN(C(C)=O)CC2)ccc1Nc1ncc(Cl)c(Nc2ccc(N3CCN(C(C)=O)CC3)cc2OC)n1`: the Potency was 25.1 µM (active). On to `CCCCC/C(C=O)=C\c1ccccc1`, for which the activity (max response) was 6.34% (inactive). Still for that read-out and setting: to `O=c1sn(-c2cccc3ccccc23)c(=O)n1Cc1ccccc1` belongs -18.3% (inactive). On to `Nc1nccc2c1ncn2[C@@H]1C=C(CO)[C@@H](O)[C@H]1O`, for which the Potency is 7.94 µM (active). Consider `CCC(=O)O[C@H]1[C@H](O[C@@H]2[C@@H](C)[C@H](O[C@H]3C[C@@](C)(OC)[C@@H](O)[C@H](C)O3)[C@@H](C)C(=O)O[C@H](CC)[C@@](C)(O)[C@H](O)[C@@H](C)C(=O)[C@H](C)C[C@@]2(C)O)O[C@H](C)C[C@@H]1N(C)C`, for which the activity (max response) was 0.809% (inactive).

Regarding `Cc1nc(NC(=O)N2CCC[C@H]2C(N)=O)sc1-c1csc(C(C)(C)C)n1`, the activity (max response) was -23.3% (inactive).

Consider `Nc1ccc(C(=O)O)c(O)c1`, for which the activity (max response) is 12.8% (inactive). For `NC(=NCCCCCCN=C(N)/N=C(\N)Nc1ccc(Cl)cc1)/N=C(\N)Nc1ccc(Cl)cc1`, the Potency is 5.17 µM (active). Regarding `CC(=O)O[C@]1(C(C)=O)CC[C@H]2[C@@H]3C=C(C)C4=CC(=O)CC[C@]4(C)[C@H]3CC[C@@]21C`, the activity (max response) is 8.88% (inactive) and -22.2% (inactive).

For `OC[C@H]1O[C@@H](S[C@@H]2O[C@H](CO)[C@H](O)[C@H](n3cc(-c4cccc(F)c4)nn3)[C@H]2O)[C@H](O)[C@@H](n2cc(-c3cccc(F)c3)nn2)[C@H]1O`, the activity (max response) is 11.8% (inactive). In the case of `O=S(=O)(O)c1ccc2nc(-c3ccccc3)[nH]c2c1`, the activity (max response) was -14% (inactive). On to `COc1ccc(/C=C\c2cc(OC)c(OC)c(OC)c2)cc1O`, for which the Potency was 0.01 µM (active). On the same count and under the same terms, to `CCCNC(=O)[C@H]1O[C@@H]1C(=O)N[C@H](C(=O)N1CCC[C@H]1C(=O)OC)C(C)CC` (stereo partly specified) belongs 10 µM (active). Take `CCc1cc(/C(C)=N/OCc2ccc(C3CCCCC3)c(C(F)(F)F)c2)ccc1CN1CC(C(=O)O)C1`: the activity (max response) is -17.6% (inactive). In the case of `COc1cc2ncnc(Nc3ccc(O)c(Br)c3)c2cc1OC`, the Potency is 3.55 µM (active). In the case of `CCC(=O)O[C@]1(C(=O)CCl)[C@@H](C)C[C@H]2[C@@H]3CCC4=CC(=O)C=C[C@]4(C)[C@@]3(F)[C@@H](O)C[C@@]21C`, the activity (max response) was -11.2% (inactive) and -16.8% (inactive).

`CCCCCCCC/C=C\CCCCCCCC(=O)NCc1ccc(O)c(OC)c1`: the Potency was 3.26 µM (active). The same measure, in the same setting: the figure for `C[C@@H](Oc1cc(C(=O)Nc2ccc(C(=O)N3CCN(C)CC3)cc2)nnc1N)c1c(Cl)ccc(F)c1Cl` is 17.8 µM (active). Consider `CC(=O)/C=C/C=C1/C2CCC(C2)C1(C)C` (stereo unspecified), for which the activity (max response) is 6.09% (inactive). `CCC1=C[C@@H]2CN(C1)Cc1c([nH]c3ccccc13)[C@@](C(=O)OC)(c1cc3c(cc1OC)N(C)[C@H]1[C@@](O)(C(=O)OC)[C@H](OC(C)=O)[C@]4(CC)C=CCN5CC[C@]31[C@@H]54)C2`: the Potency was 0.143 µM (active) and the activity (max response) was -91.8% (inactive).

With `CCOC(=O)c1ccnc(CNCC(=O)N(CC)CCN(C)C)c1`, the activity (max response) is -23.8% (inactive). Same read-out and setting: to `NNc1nnc(NN)c2ccccc12` belongs -8.18% (inactive); to `CCN(CC)CCOC(=O)C1(C2CCCCC2)CCCCC1`, -12.2% (inactive). On the same count and under the same terms, to `CCCOc1ccc2c(c1)CC[C@@H]1[C@@H]2CC[C@]2(C)C(OC)CC[C@@H]12` (stereo partly specified) belongs 13.8% (inactive). Regarding `CCCCCOc1ccccc1/C(=C\SC)n1ccnc1`, the Potency was 23.1 µM (active). On the same count and under the same terms, the figure for `CNS(=O)(=O)c1ccc2c(c1)/C(=C/c1[nH]c3c(c1CCCN1CCN(C)CC1)CCCC3)C(=O)N2` is 28.2 µM (active); for `CC[C@@]1(O)C(=O)OCc2c1cc1n(c2=O)Cc2c-1nc1ccccc1c2CCNC(C)C` it is 0.0823 µM (active). Take `O=C(/C=C/c1ccc(Cl)cc1)N1CCC2(CC1)CN(Cc1ccc(Cl)c(Cl)c1)C(=O)O2`: the activity (max response) is -3.3% (inactive).

Turning to `COc1ccc(Cl)c(Nc2ncnc3cc(OCC4CCN(C)CC4)c(OC)cc23)c1`, the Potency is 15.8 µM (active). In the case of `CN(C)CCCOC1(Cc2ccccc2)CCCCCC1`, the activity (max response) is 2.61% (inactive). On the same count and under the same terms, to `CC1=C(c2ccc(O)cc2)[C@H](c2ccc(OCCN3CCCCC3)cc2)Oc2cc(O)ccc21` belongs -12% (inactive).

As to `Cc1[nH]c(/C=C2\C(=O)Nc3ccc(F)cc32)c(C)c1C(=O)NC[C@H](O)CN1CCOCC1`, the activity (max response) is -9.94% (inactive). `CC(C)(C)c1[nH]cnc1/C=c1\[nH]c(=O)/c(=C/c2ccccc2)[nH]c1=O`: the Potency was 0.0398 µM (active). In the case of `CC(=O)OCC[N+](C)(C)C`, the activity (max response) is 10.9% (inactive).

On to `C[C@@H]1CCNC(=O)c2cc3ccc(C(=O)Nc4nc5ccccc5n4CCCN(C)C)cc3n21`, for which the Potency is 25.1 µM (active). For the compound `Cc1cc(CS(=O)(=O)c2ccccc2)cc(OCc2ccc(CN3CCC[C@@H]3CO)cc2)c1`, the Potency is 28.2 µM (active). For the compound `Cc1ccc(-n2nc(C(C)(C)C)cc2NC(=O)NCc2cc(F)ccc2Oc2ccc3c(cnn3CCO)c2)cc1`, the Potency is 17.8 µM (active). On to `Cc1c(-c2cnccn2)ssc1=S`, for which the activity (max response) was -8.54% (inactive). Still for that read-out and setting: the figure for `COc1c2occc2c(OC)c2c(=O)cc(C)oc12` is 12.7% (inactive).
